Results taken from the supplement of paper PMC6555819.

system: VDR:RXRa (NR concentration 270 nM, RXRa partner concentration 90 nM); experiment: PBM binding z-score (relative to random genomic background probes); higher = stronger binding; sequences stand for … in GC…GCGATTGACAGCGTAGAATGAAGG
Protocol: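 Protein-binding microarray (Agilent 4x180K custom design, double-stranded 60-nt probes: 5' GC cap, 34-nt variable region, 24-nt constant primer region; full probe sequence given). Purified or IVT nuclear receptor:RXRα heterodimers (3:1 NR:RXRα, mostly 270:90 nM) or homodimers were incubated for 1 h in PBS with 2% milk and no ligand, then detected with Alexa488 antibodies. Fluorescence from o1-orientation probes (~5 replicates averaged) was converted to z-scores against 500 random hg19 background probes. Variable regions are seed direct-repeat (DR0–DR5) sites, all their single-nucleotide variants and half-site ablations.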

**Q.** How did the PBM binding z-score turn out when GCATATAGGTATTACAAGGTGAAAGTCCGATTGT was run?
**A.** 0.134

**Q.** How did the PBM binding z-score turn out when CGAACTAGGTCAGATCAGGACAGTGAAGGATGAT was run?
**A.** 1.12

**Q.** With CCTTTCGGGTCACTCCAGGTTATAGCATCGGAGT as the sequence, how does the PBM binding z-score read?
**A.** 4.19

**Q.** Which PBM binding z-score does the source give for CCTCGGAGGACAGAAGGTAAGAGCTGTCCGCTTT here?
**A.** -0.622

**Q.** Which PBM binding z-score does the source give for TCATATAGGTACAGGTGAAAGTCGAACGATATGA here?
**A.** 0.846

**Q.** Which PBM binding z-score does the source give for AGAATGAGGTTACGAAAGATCAGGGAAACGCTTG here?
**A.** 1.52

**Q.** Which PBM binding z-score does the source give for TCTGCTAGGTCGACGATGGTCAGCTAATCTGCTA here?
**A.** -0.229

**Q.** With ATCTCTAGGTAATAGTTCAGTGAATCCCGAGGAT as the sequence, how does the PBM binding z-score read?
**A.** 0.188

**Q.** With ATCGAAAGGTCGAGGTCAGTATAGAGAAAGGGAA as the sequence, how does the PBM binding z-score read?
**A.** 4.49

**Q.** Which PBM binding z-score does the source give for CCTACTGGGCCATCAGGTCATAGATATCAACGTT here?
**A.** 1.25

**Q.** TCATATAGGTAAAAGATGAAAGTCGGTGTGGTAA was tested. Which PBM binding z-score did it give?
**A.** 0.912

**Q.** For ACTAGCAGGCCAAGTTTGGGTCACTGAAACAAAG, which PBM binding z-score is on record?
**A.** 0.731

**Q.** How did the PBM binding z-score turn out when CGTCAAAGTTCGAGGTAACGTAACAGAAAGCAGC was run?
**A.** 1.32

**Q.** Which PBM binding z-score does the source give for CCGACTGGGGCATAAAGGTTACCATACCATCCGG here?
**A.** 1.4

**Q.** How did the PBM binding z-score turn out when TCTCGGAGTACACGAAAGGTCAGAGCTCGACATC was run?
**A.** 3.41

**Q.** For CCTAGTTGGTCATGGTCACACACGCTATAGGTAC, which PBM binding z-score is on record?
**A.** 0.655

**Q.** How did the PBM binding z-score turn out when CCTAGCAGGCCAGGGTCACTCCAGCATTTCGCTT was run?
**A.** 2.18

**Q.** For CGAACTAGGTCAGGGACAGTGAATCTCCGCACGC, which PBM binding z-score is on record?
**A.** 0.457

**Q.** TCTCCGAGGACACGAAGGTCAGAGCTTTCCAGAG was tested. Which PBM binding z-score did it give?
**A.** 2.69

**Q.** Which PBM binding z-score does the source give for AGAATGAGGGCAATGAGTTGATAGCACGGGTGGC here?
**A.** 4.98

**Q.** TATACCGGGTCAAAGGCCAGAGTACGAATGTCGA was tested. Which PBM binding z-score did it give?
**A.** 3.9

**Q.** Which PBM binding z-score does the source give for GGAACGAGGCCATTCGAGTTGATAGCATGGCGAT here?
**A.** 1.43

**Q.** How did the PBM binding z-score turn out when GGAAGGAGGGCAAAGTTGATAGCATCTGTCGACG was run?
**A.** 0.964

**Q.** How did the PBM binding z-score turn out when GGAACGAGGGCAAAGTTGATATCATCTGTCGACG was run?
**A.** 1.34

**Q.** How did the PBM binding z-score turn out when CGTCAAAGTTCAGCTAAGGTAACGTAAAGCACGC was run?
**A.** 3.33

**Q.** How did the PBM binding z-score turn out when CCGAGTAGGTTATAGGGCATTCAGGCAACGGTGA was run?
**A.** 0.402

**Q.** How did the PBM binding z-score turn out when CCGACTGGGGTAAGGTTACCATAACGCACAGCCA was run?
**A.** 0.525

**Q.** For CTCGAAAGGTCGGTTGAGGTAAGTATACGGATAA, which PBM binding z-score is on record?
**A.** 1.57

**Q.** With TAGCCTAGGTCATTGGGCCACTATAGTACGCATC as the sequence, how does the PBM binding z-score read?
**A.** 2.23

**Q.** GCTTGTAGATCAAGGTTACGAAAGACTAAGCTAA was tested. Which PBM binding z-score did it give?
**A.** 0.359

**Q.** Which PBM binding z-score does the source give for GCTCGGAGGACAAGGCCAGAGCTTTGTCCGTAGA here?
**A.** -1.03

**Q.** With CCTTACGGGTCACTCCAGGGTATAGCATCGGAGT as the sequence, how does the PBM binding z-score read?
**A.** 3.25

**Q.** With ACAGACAGGTGATGAAGGTAACTGAGGCTATCAT as the sequence, how does the PBM binding z-score read?
**A.** 0.346

**Q.** CGTAAAAGTTCAACTAAGGTAACGTAAAGCACGC was tested. Which PBM binding z-score did it give?
**A.** 4.33

**Q.** Which PBM binding z-score does the source give for CATACAGGGGCAGCTAGGCCAGAGTAGGGACGGC here?
**A.** -0.446

**Q.** For ATCCCTAGGTAAAGATAGTTCAGTGAATGCAAAT, which PBM binding z-score is on record?
**A.** 0.829

**Q.** With GCATATTGGTAATACAAGGTGAAAGTCCGATTGT as the sequence, how does the PBM binding z-score read?
**A.** -0.16

**Q.** ATCGATAGGTCGAAGGTGAGTATACCCACCCGAA was tested. Which PBM binding z-score did it give?
**A.** 0.776

**Q.** Which PBM binding z-score does the source give for AGAATGAGGTTAATAAGATCAGGGAATTGCGGTC here?
**A.** 2.02

**Q.** Which PBM binding z-score does the source give for CGAACTAGGTCAGAACAGGACAATGAAGGATGAT here?
**A.** 1.11
